About 5,100 (32%) of roughly 16,000 compounds were called active. Roughly 25% stayed inconclusive and do not appear here. Calls follow the shape of the dose curve; as a rule, active = well fitted curve in the direction sought with a large enough effect; inconclusive = small, poorly fitted or top-dose-only effect, or effect the other way; inactive = no such curve, though single readings can be large or run the other way. The list shows a part of the results.
These molecules were tested against Cytochrome P450 3A4 (Homo sapiens) (UniProt P08684) (assay: Cytochrome panel assay with activity outcomes). Conditions: recombinant CYP, pro-luciferin dealkylation, luminescence, p450-cyp3a4; series mostly up to 57.1 µM.
Sequence of Cytochrome P450 3A4 (Homo sapiens) (P08684 whole entry, looked up): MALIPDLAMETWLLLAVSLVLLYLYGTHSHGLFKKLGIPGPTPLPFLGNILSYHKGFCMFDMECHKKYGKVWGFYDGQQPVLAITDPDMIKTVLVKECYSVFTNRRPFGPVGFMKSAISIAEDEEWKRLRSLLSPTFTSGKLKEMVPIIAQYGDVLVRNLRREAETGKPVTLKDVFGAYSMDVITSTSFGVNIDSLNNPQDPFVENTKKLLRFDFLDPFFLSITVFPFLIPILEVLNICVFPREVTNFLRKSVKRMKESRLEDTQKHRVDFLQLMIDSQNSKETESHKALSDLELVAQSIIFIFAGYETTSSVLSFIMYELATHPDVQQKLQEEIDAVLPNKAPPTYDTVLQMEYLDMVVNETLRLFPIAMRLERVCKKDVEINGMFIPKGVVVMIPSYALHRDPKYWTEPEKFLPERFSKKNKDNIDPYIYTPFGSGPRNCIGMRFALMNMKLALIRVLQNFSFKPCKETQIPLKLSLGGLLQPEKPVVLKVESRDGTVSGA
For `COc1ccc(CNC(=O)/C=C\c2ccc3[nH]cc(CCN(C)C)c3c2)cc1`, the AC50 was 15.8 µM (active).
For `C1C[C@@H]2CN(CCCN3CCOCC3)[C@@H](C1)O2`, the activity, negative = inhibition was -5.91% [at 11.4 µM] (inactive).
`CCCCc1nc2ccccc2c(=O)n1-c1ccc(Cl)cc1[N+](=O)[O-]` was tested, and the activity, negative = inhibition was “inactive”.
In the case of `CC[C@H](Oc1ccc(Cl)cc1)C(=O)OC1C[C@H]2CC[C@@H](C1)N2C` (stereo not given in full), the activity, negative = inhibition is reported as “inactive”.
In the case of `CCCCN1C(=O)C(C2c3ccccc3C(=O)N2Cc2ccccc2)C(=O)NC1=S` (stereo not given), the AC50 is reported as 2.51 µM (active).
With `C[N+](C)(C)CC(=O)O` the activity, negative = inhibition was “inactive”.
With `CN(N=O)C(=O)N[C@H]1[C@@H](O)[C@H](O)[C@H](CO)O[C@@H]1O` the activity, negative = inhibition was -4.4% [at 25.6 µM] (inactive).
In the case of `CCN1C[C@@]2(COC)CC[C@H](O)[C@@]34[C@@H]2C[C@@H]([C@@H]13)[C@]1(O)C[C@@H](OC)C2C[C@H]4[C@H]1[C@H]2OC(C)=O`, the activity, negative = inhibition is reported as “inactive”.
With `CNCCc1c[nH]c2ccc(O)cc12` the activity, negative = inhibition was “inactive”.
`NC(=O)c1ccc(C(=O)Nc2ccc([As](=O)(O)O)cc2)cc1` was tested, and the activity, negative = inhibition was 8.53% [at 11.4 µM] (inactive).
In the case of `C[N+]1([O-])[C@@H]2CC(OC(=O)[C@@H](CO)c3ccccc3)C[C@@H]1[C@H]1O[C@H]12` (stereo not given in full), the activity, negative = inhibition is reported as “inactive”.
In the case of `CC1(C)N(O)C(c2ccc(C(=O)O)cc2)=[N+]([O-])C1(C)C`, the activity, negative = inhibition is reported as “inactive”.
In the case of `COC1=CC(=O)O[C@@H](/C=C\c2ccccc2)C1`, the activity, negative = inhibition is reported as “inactive”.
In the case of `CNCC/C=C\c1cccnc1`, the activity, negative = inhibition is reported as “inactive”.
In the case of `CCCCn1c(N)c(C(=O)NCc2cccs2)c2nc3ccccc3nc21`, the activity, negative = inhibition is reported as -29.4% [at 2.29 µM] (inactive).
`c1ccc(CCN2CCCCCC2)nc1` was tested, and the activity, negative = inhibition was -14.2% [at 11.4 µM] (inactive).
In the case of `CN1[C@@H]2CC[C@H]1CC(O)C2` (stereo not given in full), the activity, negative = inhibition is reported as “inactive”.
For `Fc1ccccc1CCNCc1cccc(Cl)c1Cl`, the AC50 was 0.631 µM (active).
For `COc1ccc2[nH]cc(CCN(C)C)c2c1`, the activity, negative = inhibition was “inactive”.
`COCOc1ccc(Br)cc1C(=O)/C=C\c1ccc2c(c1)OCO2` was tested, and the AC50 was 3.16 µM (active).
In the case of `CS(=N)(=O)CC[C@H](N)P(=O)(O)O` (stereo not given in full), the activity, negative = inhibition is reported as 1.43% [at 11.4 µM] (inactive).
In the case of `CC12CN3CC(C)(CN(C1)C31CCSCC1)C2=O`, the activity, negative = inhibition is reported as “inactive”.
For `C=CCn1c(O)c(C(C)=NCCCN2CCOCC2)c(=O)[nH]c1=O`, the activity, negative = inhibition was “inactive”.
With `C=CCN1C[C@H](C)N([C@H](c2ccc(C(=O)N(CC)CC)cc2)c2cccc(O)c2)C[C@H]1C` the AC50 was 12.6 µM (active).
With `C[C@@H]1O[C@H](O[C@@H]2C[C@@H](O)[C@]3(CO)[C@H]4[C@H](O)C[C@]5(C)[C@@H](C6=CC(=O)OC6)CC[C@@]5(O)[C@@H]4CC[C@]3(O)C2)[C@@H](O)[C@H](O)[C@H]1O` the activity, negative = inhibition was “inactive”.
In the case of `C[C@@H]1O[C@H]1P(=O)(O)O`, the activity, negative = inhibition is reported as “inactive”.
With `CCCN1CCC[C@H](c2cccc(C#N)c2)C1` the activity, negative = inhibition was “inactive”.
With `O=C(c1cc2cc3ccc(Cl)cc3nc2o1)N1CCC2(CC1)OCCO2` the activity, negative = inhibition was “inactive”.
With `CC1=NN(c2ccccc2)C(=O)[C@@H]1N=Nc1ccc([As](=O)(O)O)c(O)c1` the activity, negative = inhibition was -5.79% [at 11.4 µM] (inactive).
For `CN(C)c1ccc(NC(=O)CN2C(=O)CN=C(c3ccccc3)c3ccccc32)cc1`, the AC50 was 4.47 µM (active).
`CCN1CCN(Cc2cc(OC)c(OC)cc2[N+](=O)[O-])CC1` was tested, and the activity, negative = inhibition was “inactive”.
In the case of `c1ccc2cc(CC3=NCCN3)ccc2c1`, the activity, negative = inhibition is reported as “inactive”.
With `CN1CCc2nc3ccc(F)cc3c(C(N)=O)c2C1` the activity, negative = inhibition was “inactive”.
With `NCc1cc(=O)[nH]o1` the activity, negative = inhibition was “inactive”.
`Clc1cc(I)cc(Cl)c1NC1=NCCN1` was tested, and the activity, negative = inhibition was “inactive”.
In the case of `CC(=O)NCCc1c[nH]c2ccccc12`, the activity, negative = inhibition is reported as “inactive”.
`C[C@H]1CC[C@@]2(NC1)O[C@@H]1C[C@H]3[C@@H]4CC=C5C[C@@H](O)CC[C@]5(C)[C@@H]4CC[C@]3(C)[C@@H]1[C@@H]2C` was tested, and the activity, negative = inhibition was 5.49% [at 25.6 µM] (inactive).
For `O=[As](O)(O)c1ccc2nc3cc([As](=O)(O)O)ccc3nc2c1`, the activity, negative = inhibition was 5.92% [at 11.4 µM] (inactive).
For `CCOC(C(=O)OCCCN(CC)CC)(c1ccccc1)c1ccccc1`, the AC50 was 0.708 µM (active).
With `N#C/C(=C\c1ccc(O)c(O)c1)C(=O)NCCCNC(=O)/C(C#N)=C/c1ccc(O)c(O)c1` the AC50 was 2 µM (active).
`CC(C)[N+](C)(CCC(C(N)=O)(c1ccccc1)c1ccccc1)C(C)C` was tested, and the activity, negative = inhibition was -24.2% [at 25.6 µM] (inactive).
In the case of `Cn1c(O)c(C(c2ccccn2)c2c(O)n(C)c(=S)n(C)c2=O)c(=O)n(C)c1=S`, the AC50 is reported as 0.794 µM (active).
With `Cc1cc(C)cc(NC(=S)NC2CC3CCC(C2)N3Cc2ccco2)c1` (stereo not given) the activity, negative = inhibition was “inactive”.
With `CC[N+](CC)(CCNC(=O)C(=O)NCC[N+](CC)(CC)Cc1ccccc1Cl)Cc1ccccc1Cl` the activity, negative = inhibition was “inactive”.
`NC[C@@H](O)CSP(=O)(O)O` was tested, and the activity, negative = inhibition was 2.73% [at 11.4 µM] (inactive).
`O=P(O)(O)c1ccccc1` (tested in a mixture with another compound) was tested, and the activity, negative = inhibition was -7.35% [at 11.4 µM] (inactive).
With `CN1CCN(c2ccc([N+](=O)[O-])c(N/N=C3\CN4CCC3CC4)c2)CC1` the activity, negative = inhibition was “inactive”.
With `CN(C)CCCNc1c2c(nc3ccc(Cl)cc13)CCCC2` the activity, negative = inhibition was 0.971% [at 11.4 µM] (inactive).
With `CN1C(=O)C(=Cc2ccc(N3CCCCC3)o2)C(=O)N(C)C1=S` the activity, negative = inhibition was “inactive”.
For `CC(C)c1ccc(C(c2c(O)c3ccccc3oc2=O)c2c(O)c3ccccc3oc2=O)cc1`, the activity, negative = inhibition was -28.5% [at 11.4 µM] (inactive).
For `O=C(Nc1ccc(Cl)cc1C(=O)c1ccccc1Cl)c1ccco1`, the activity, negative = inhibition was “inactive”.
For `Nc1nc(N)c(N=Nc2ccc([As](=O)(O)O)cc2)c(=O)[nH]1`, the activity, negative = inhibition was 8.58% [at 11.4 µM] (inactive).
In the case of `CC(C)(O)/C=C\C(=O)[C@](C)(O)[C@H]1[C@H](O)C[C@]2(C)[C@@H]3CC=C4[C@@H](C=C(O)C(=O)C4(C)C)[C@]3(C)C(=O)C[C@@]12C`, the AC50 is reported as 0.398 µM (active).
With `O=C(O)C[O][Sb][O]CC(=O)O` the activity, negative = inhibition was -1.8% [at 11.4 µM] (inactive).
With `CCc1ccc(CCN2CCCCC2)nc1` the activity, negative = inhibition was -16.1% [at 11.4 µM] (inactive).

Reference: PubChem BioAssay AID1851 (National Center for Advancing Translational Sciences (NCATS), 2009)
% is scaled to controls: 0 for no effect and ±100 for the full control effect.
